Experimental data taken from the supplement of paper PMC8728848.
This is one part of a sample in which the strongest signals are shown more often than they occur.

Legend:
Assay in all cases: glycan array binding signal (z-score within array); higher = stronger binding
Conditions in all cases: glycan notation: IUPAC condensed, linker removed
Fuc(a1-2)Gal(b1-3)GalNAc = target: Fuc(a1-2)Gal(b1-3)GalNAc
Method in brief: (§1)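 The Consortium for Functional Glycomics database supplied 3228 glycan arrays, of which those lacking an available protein sequence were dropped. The binding signal, a within-array Z-score, was averaged across arrays of the same protein sequence and across linkers. Negative scores can be read as non-binding.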

Fuc(a1-2)Gal(b1-4)Glc = target: Fuc(a1-2)Gal(b1-4)Glc
Method in brief: as §1

[1] = target: Fuc(a1-2)[Gal(a1-3)]Gal(b1-3)GlcNAc
Method in brief: as §1

[2] = target: Fuc(a1-2)[Gal(a1-4)]Gal(b1-4)GlcNAc
Method in brief: as §1

[3] = target: Fuc(a1-3)[Gal(b1-4)]GlcNAc(b1-4)Gal(b1-4)[Fuc(a1-3)]GlcNAc(b1-4)Gal(b1-4)[Fuc(a1-3)]GlcNAc
Method in brief: as §1

[4] = target: Fuc(a1-3)[Gal3S(b1-4)]Glc6S
Method in brief: as §1

Gal(a1-4)Gal(b1-4)Glc = target: Gal(a1-4)Gal(b1-4)Glc
Method in brief: as §1

Gal(b1-2)Gal = target: Gal(b1-2)Gal
Method in brief: as §1

[5] = target: Gal(b1-3)GlcNAc(b1-3)Gal(b1-4)Glc
Method in brief: as §1

[6] = target: Gal(b1-3)[Fuc(a1-4)]GlcNAc(b1-3)Gal(b1-4)[Fuc(a1-3)]GlcNAc
Method in brief: as §1

GalNAc(b1-3)Gal = target: GalNAc(b1-3)Gal
Method in brief: as §1

[7] = target: GlcNAc(b1-2)Man(a1-3)[GlcNAc(b1-2)Man(a1-6)]Man(b1-4)GlcNAc(b1-4)GlcNAc
Method in brief: as §1

GlcNAc(b1-3)Man = target: GlcNAc(b1-3)Man
Method in brief: as §1

GlcNAc(b1-6)GalNAc = target: GlcNAc(b1-6)GalNAc
Method in brief: as §1

Kdn(a2-3)Gal(b1-4)GlcNAc = target: Kdn(a2-3)Gal(b1-4)GlcNAc
Method in brief: as §1

[8] = target: Man(a1-2)Man(a1-3)[Man(a1-2)Man(a1-6)]Man
Method in brief: as §1

[9] = target: Neu5Ac(a2-3)Gal(b1-3)GalNAc(b1-3)Gal(a1-4)Gal(b1-4)Glc
Method in brief: as §1

[10] = target: Neu5Ac(a2-3)Gal(b1-3)GalNAc6S
Method in brief: as §1

[11] = target: Neu5Ac(a2-3)Gal(b1-4)GlcNAc(b1-6)[Neu5Ac(a2-3)Gal(b1-3)]GalNAc
Method in brief: as §1

[12] = target: Neu5Ac(a2-6)Gal(b1-4)GlcNAc(b1-2)Man(a1-3)[GlcNAc(b1-2)Man(a1-6)]Man(b1-4)GlcNAc(b1-4)GlcNAc
Method in brief: as §1

[13] = target: Neu5Ac(a2-6)Gal(b1-4)GlcNAc(b1-2)Man(a1-6)[GlcNAc(b1-2)Man(a1-3)]Man(b1-4)GlcNAc(b1-4)GlcNAc
Method in brief: as §1

[14] = target: Neu5Ac(a2-6)GalNAc(b1-4)GlcNAc
Method in brief: as §1

[15] = target: Fuc(a1-2)Gal(b1-3)GalNAc(b1-3)Gal
Method in brief: as §1

[16] = target: Fuc(a1-2)Gal(b1-3)GalNAc(b1-3)Gal(a1-4)Gal(b1-4)Glc
Method in brief: as §1

Fuc(a1-2)Gal(b1-3)GlcNAc = target: Fuc(a1-2)Gal(b1-3)GlcNAc
Method in brief: as §1

[17] = target: Fuc(a1-2)[GalNAc(a1-3)]Gal(b1-4)[Fuc(a1-3)]GlcNAc
Method in brief: as §1

Gal(a1-3)Gal(b1-3)GlcNAc = target: Gal(a1-3)Gal(b1-3)GlcNAc
Method in brief: as §1

[18] = target: Gal(b1-3)GalNAc(b1-3)Gal(a1-4)Gal(b1-4)Glc
Method in brief: as §1

[19] = target: Gal(b1-3)[Fuc(a1-4)]GlcNAc
Method in brief: as §1

[20] = target: Gal(b1-3)[Fuc(a1-4)]GlcNAc(b1-3)Gal(b1-4)GlcNAc
Method in brief: as §1

[21] = target: Gal(b1-4)GlcNAc(b1-3)GalNAc
Method in brief: as §1

[22] = target: Gal3S(b1-3)[Fuc(a1-4)]GlcNAc
Method in brief: as §1

GalNAc(a1-3)Gal = target: GalNAc(a1-3)Gal
Method in brief: as §1

[23] = target: GlcNAc(b1-3)[GlcNAc(b1-6)]GalNAc
Method in brief: as §1

GlcNAc(b1-4)GlcNAc = target: GlcNAc(b1-4)GlcNAc
Method in brief: as §1

[24] = target: GlcNAc(b1-6)Gal(b1-4)GlcNAc
Method in brief: as §1

[25] = target: Man(a1-2)Man(a1-2)Man(a1-6)[Man(a1-3)]Man
Method in brief: as §1

[26] = target: Man(a1-2)Man(a1-6)[Man(a1-3)]Man(a1-6)[Man(a1-2)Man(a1-2)Man(a1-3)]Man
Method in brief: as §1

[27] = target: Neu5Ac(a2-3)Gal(b1-3)GalNAc(b1-4)[Neu5Ac(a2-3)]Gal(b1-4)Glc
Method in brief: as §1

[28] = target: Neu5Ac(a2-3)Gal(b1-4)GlcNAc(b1-3)Gal(b1-3)GlcNAc
Method in brief: as §1

[29] = target: Neu5Ac(a2-3)Gal6S(b1-4)[Fuc(a1-3)]GlcNAc
Method in brief: as §1

[30] = target: Neu5Ac(a2-6)Gal(b1-4)GlcNAc(b1-2)Man(a1-3)[GlcNAc(b1-2)Man(b1-4)GlcNAc(b1-2)Man(a1-6)]Man(b1-4)GlcNAc(b1-4)GlcNAc
Method in brief: as §1

Neu5Ac(a2-6)GalNAc = target: Neu5Ac(a2-6)GalNAc
Method in brief: as §1

[31] = target: Neu5Ac(a2-8)Neu5Ac(a2-8)Neu5Ac(a2-8)Neu5Ac(a2-3)[GalNAc(b1-4)]Gal(b1-4)Glc
Method in brief: as §1

Neu5Ac(b2-6)GalNAc = target: Neu5Ac(b2-6)GalNAc
Method in brief: as §1

B1: LSECtin (Homo sapiens), Q6UXB4 (protein)
chain: MEQESALRELRERVTQGLAEAGRGREDVRTELFRALEAVRLQNNSCEPCPTSWLSFEGSCYFFSVPKTTWAAAQDHCADASAHLVIVGGLDEQGFLTRNTRGRGYWLGLRAVRHLGKVQGYQWVDGVSLSFSHWNQGEPNDAWGRENCVMMLHTGLWNDAPCDSEKDGWICEKKAQLLTPPSALEPRPLQHVVSWGLLTSLAPGADCQRVFSSSSTAAESQKHLAQHSPVQPSAWALGPPCRPHPNSTHADPT
Fuc(a1-2)Gal(b1-3)GalNAc
  glycan array binding signal (z-score): -0.303
Fuc(a1-2)Gal(b1-4)Glc
  glycan array binding signal (z-score): 3.15
[1]
  glycan array binding signal (z-score): -0.278
[2]
  glycan array binding signal (z-score): 2.9
[3]
  glycan array binding signal (z-score): -0.279
[4]
  glycan array binding signal (z-score): 0.092
Gal(a1-4)Gal(b1-4)Glc
  glycan array binding signal (z-score): -0.309
Gal(b1-2)Gal
  glycan array binding signal (z-score): -0.302
[5]
  glycan array binding signal (z-score): -0.295
[6]
  glycan array binding signal (z-score): -0.241
GalNAc(b1-3)Gal
  glycan array binding signal (z-score): -0.287
[7]
  glycan array binding signal (z-score): 5.09
GlcNAc(b1-3)Man
  glycan array binding signal (z-score): 0.057
GlcNAc(b1-6)GalNAc
  glycan array binding signal (z-score): -0.174
Kdn(a2-3)Gal(b1-4)GlcNAc
  glycan array binding signal (z-score): -0.308
[8]
  glycan array binding signal (z-score): 0.406
[9]
  glycan array binding signal (z-score): -0.275
[10]
  glycan array binding signal (z-score): -0.307
[11]
  glycan array binding signal (z-score): -0.297
[12]
  glycan array binding signal (z-score): 5.63
[13]
  glycan array binding signal (z-score): 5.21
[14]
  glycan array binding signal (z-score): -0.301

B2: Glycodelin A (Homo sapiens), P09466 (protein)
chain: MLCLLLTLGVALVCGVPAMDIPQTKQDLELPKLAGTWHSMAMATNNISLMATLKAPLRVHITSLLPTPEDNLEIVLHRWENNSCVEKKVLGEKTENPKKFKINYTVANEATLLDTDYDNFLFLCLQDTTTPIQSMMCQYLARVLVEDDEIMQGFIRAFRPLPRHLWYLLDLKQMEEPCRF
Fuc(a1-2)Gal(b1-3)GalNAc
  glycan array binding signal (z-score): -0.421
[15]
  glycan array binding signal (z-score): -0.414
[16]
  glycan array binding signal (z-score): -0.485
Fuc(a1-2)Gal(b1-3)GlcNAc
  glycan array binding signal (z-score): -0.318
[17]
  glycan array binding signal (z-score): -0.439
Gal(a1-3)Gal(b1-3)GlcNAc
  glycan array binding signal (z-score): 4.32
[18]
  glycan array binding signal (z-score): -0.473
[19]
  glycan array binding signal (z-score): 0.183
[20]
  glycan array binding signal (z-score): 1.52
[21]
  glycan array binding signal (z-score): -0.373
[22]
  glycan array binding signal (z-score): 3.69
GalNAc(a1-3)Gal
  glycan array binding signal (z-score): -0.099
[23]
  glycan array binding signal (z-score): -0.397
GlcNAc(b1-4)GlcNAc
  glycan array binding signal (z-score): -0.002
[24]
  glycan array binding signal (z-score): -0.5
[25]
  glycan array binding signal (z-score): -0.508
[8]
  glycan array binding signal (z-score): -0.43
[26]
  glycan array binding signal (z-score): -0.427
[27]
  glycan array binding signal (z-score): -0.406
[28]
  glycan array binding signal (z-score): -0.449
[29]
  glycan array binding signal (z-score): -0.448
[30]
  glycan array binding signal (z-score): 2.02
Neu5Ac(a2-6)GalNAc
  glycan array binding signal (z-score): 4.31
[31]
  glycan array binding signal (z-score): 4.64
Neu5Ac(b2-6)GalNAc
  glycan array binding signal (z-score): 3.68
